# Compounds with a hit are over-represented: about 28% of the library has one in this group of screens.
# CYP2C19 inh: human CYP2C19 inhibition | inhibition, % at 5 µM | hit rate 21% among 96,000 | CYP2C19 Supersomes, luciferin-H EGE luminescence, 30 min;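 active = CYP2C19 inhibition above a set limit at 5 µM in the primary screen, cut at about 50% in these data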
# CD11b adhes enh: increases human CD11b/CD18 adhesion to fibrinogen | P05107+P11215 | K562 CD11b/CD18 adhesion to fibrinogen, ATPlite luminescence | activation, % at 10 µM | hit rate 0.07% among 93,000;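 active = 10 µM primary screen giving 50% or more activity, confirmed by 40% or more on retest at that dose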
# CYP2C9 activ: increases human cytochrome P450 2C9 activity | activation factor at 5 µM | hit rate 1.4% among 96,000 | recombinant CYP2C9, luciferin-H conversion, luminescence; active compounds read high; factor 1 = untreated enzyme, 0 = blocked | P11712;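 active = activation factor of 2 or more for CYP2C9 at a 5 µM dose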
# Target sequence (P11712 whole entry, looked up): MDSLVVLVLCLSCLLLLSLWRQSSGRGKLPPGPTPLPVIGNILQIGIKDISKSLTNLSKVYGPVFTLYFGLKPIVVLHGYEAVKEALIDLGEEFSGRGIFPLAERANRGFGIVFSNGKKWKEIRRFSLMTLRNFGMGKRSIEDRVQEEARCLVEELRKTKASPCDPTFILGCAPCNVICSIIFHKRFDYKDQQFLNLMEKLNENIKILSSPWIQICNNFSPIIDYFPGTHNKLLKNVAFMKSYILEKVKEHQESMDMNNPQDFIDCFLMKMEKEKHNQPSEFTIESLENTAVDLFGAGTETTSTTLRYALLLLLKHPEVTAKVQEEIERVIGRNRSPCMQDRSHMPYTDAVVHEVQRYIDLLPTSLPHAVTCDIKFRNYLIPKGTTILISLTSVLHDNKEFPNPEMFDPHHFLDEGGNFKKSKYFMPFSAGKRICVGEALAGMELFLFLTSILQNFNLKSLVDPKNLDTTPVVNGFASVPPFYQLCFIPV
# CD11b adhes inh: inhibitors of human CD11b/CD18 binding to fibrinogen; hit rate 0.54% among 93,000; P05107+P11215; inhibition, % at 10 µM; K562 CD11b/CD18 adhesion to fibrinogen, ATPlite luminescence; Mn2+ added to activate the integrin;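 active = primary inhibition of 50% or more at 10 µM, then 40% or more on retest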
# CYP2C9 inhib: human CYP2C9 inhibition | P11712 | CYP2C9 Supersomes, luciferin-H conversion, luminescence | inhibition, % at 5 µM | hit rate 20% among 96,000 | AID 777;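 active = blocking of liver enzyme CYP2C9 beyond about 50% at 5 µM, limit read from the data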
# CYP2C19 act: increases human CYP2C19 enzyme activity. P33261. recombinant CYP2C19, luciferin-H EGE luminescence; active compounds read high; 0 = fully inhibited enzyme, 1 = untreated enzyme. activation factor at 5 µM. 96,000 tested, under 10 active;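 active = activation factor of at least 2 at 5 µM in the primary screen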
# Numbers stand for hits; n = inactive; x = no result given.
SMILES,CYP2C19 inh,CD11b adhes enh,CYP2C9 activ,CD11b adhes inh,CYP2C9 inhib,CYP2C19 act
O=c1c(N2CCCCC2)coc2ccccc12,n,n,n,n,n,n
O=C(O)c1ccc(NS(=O)(=O)/C=C/c2ccccc2)cc1O,n,n,n,n,55.0,n
CCCCCCC(=O)Nc1nc(C)c(-c2csc(Nc3cc(Cl)ccc3C)n2)s1,n,x,n,x,n,n
CCNc1nnc(-c2ccc(C)cc2)o1,60.8,n,n,n,n,n
O=C(O)c1cc(NCc2cccs2)ccc1N1CCOCC1,n,n,n,n,n,n
CCOCCCNCc1ccc(OC)cc1,n,n,n,n,n,n
CC1CCCCN1Cc1cnc(Cl)s1 (stereo not drawn),n,n,n,n,n,n
Cc1cc(NC(=O)CSc2ccccc2)no1,51,n,n,n,n,n
CN=C(Nc1ccccc1OC)SC1CC(=O)N(c2ccc(C(=O)OC)cc2)C1=O (stereo not drawn),n,n,n,n,n,n
COc1ccc(S(=O)(=O)N2CCc3ccccc32)cc1C(=O)OCc1nnc(-c2ccccc2)o1,88,n,n,n,99,n
COc1ccc(/C=N/NS(=O)(=O)c2ccccc2)cc1OC(=O)c1ccc(C)cc1,n,x,n,x,89.1,n
O=C(c1ccc(Cl)c(F)c1F)N1CCCC1,n,n,n,n,n,n
Cc1cc2ccccc2cc1CN1CCOCC1,58,n,n,n,n,n
OC(CNCCc1ccccc1)c1ccccc1 (stereo not drawn),67,n,n,n,n,n
Cc1ccc(C)c(Cn2c(=O)n(CCC(=O)NCc3ccco3)c(=O)c3ccccc32)c1,n,n,n,n,n,n
COc1ccc2nc3c(cc2c1)c(NC(=O)C1CCCO1)nn3CC(C)C (stereo not drawn),n,n,n,n,66.4,n
CC(=O)Nc1ccc(C(=O)CSc2nc3ccccc3n2CC(=O)N2CCCC2)cc1,n,n,n,n,n,n
O=C(Cn1nnc(-c2cccc(C(F)(F)F)c2)n1)N1CCOCC1,n,n,3.3,n,n,n
CO/N=C/NC(=O)c1cn(-c2ccc(F)cc2)c(=O)c2ccccc12,n,n,n,n,n,n
COc1ccc(CCN2C(=O)CC(N3CCN(S(=O)(=O)c4ccccc4)CC3)C2=O)cc1 (stereo not drawn),n,n,n,n,n,n
Cc1ccc(N=Cc2c(O)n(-c3nccs3)c(=O)c3ccccc23)cc1,x,n,x,n,x,x
O=C(COC(=O)C1CCCN1C(=O)c1cccs1)c1ccccc1 (stereo not drawn),88,n,n,n,n,n
COC(=O)C(NNc1ccccc1C)(NC(=O)c1ccc(F)cc1)C(F)(F)F (stereo not drawn),79,n,n,n,54,n
COC(=O)C1(C(=O)OC)NOC2C(=O)N(c3ccccc3)C(=O)C21 (stereo not drawn),n,n,n,n,n,n
O=C(OCCN(C1=NS(=O)(=O)c2ccccc21)c1ccc(Cl)cc1)c1ccco1,86.4,n,n,n,85.0,n
SMILES,CYP2C19 inh,CD11b adhes enh,CYP2C9 activ,CD11b adhes inh,CYP2C9 inhib,CYP2C19 act
O=C(NCc1ccccc1F)C1CCCN1C(=O)NCc1ccccc1 (stereo not drawn),n,n,n,n,n,n
CC1=C(C(=O)OCCOC(C)C)C(c2cc3c(cc2Br)OCO3)CC(=O)N1 (stereo not drawn),80,n,n,n,65,n
c1ccc(-n2nnnc2NC2CCCCC2)cc1,n,n,n,n,n,n
Cc1cc(C)nc(N2CCC(C(=O)NCc3cccc(C(F)(F)F)c3)CC2)n1,n,n,n,n,n,n
CN(CC(=O)O/N=C(\N)c1ccccn1)S(=O)(=O)c1cc(Cl)ccc1Cl,n,n,n,n,n,n
Cc1ccc(N2C(=O)C3C4CC(=O)C(c5ccccc54)C3C2=O)cc1C (stereo not drawn),x,n,x,n,x,x
CCCCn1c2c(c(=O)n(C)c1=O)C(CC(=O)OCC(=O)Nc1cccc(C(F)(F)F)c1)C(=O)N2 (stereo not drawn),n,n,n,n,86,n
O=C(CCn1c(=S)[nH]c2cc3c(cc2c1=O)OCO3)N1CCc2ccccc2C1,91,n,n,n,79,n
